In experiment [1] the target is Calcium and integrin-binding protein 1 (Homo sapiens) (UniProt Q99828). Briefly: Primary qHTS for Identification of Calcium Integrin Binding Protein 1 (CIB1) Competitor (AID 1508620).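 Further: GST tagged CIB1 binding a fluorescein labelled alphaIIb integrin peptide tracer; top concentration of the series differs between compounds.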 The conditions noted are these: CIB1-GST / FITC-alphaIIb peptide fluorescence polarization; series mostly up to 57.7 µM. An outline of the steps:
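Fluorescence polarization competition: CIB1-GST (1 uM final) preincubated with compound 15 min at room temperature, then FITC-labeled alphaIIb peptide (100 nM final) added for another 15 min. Polarization read at Ex 480/Em 540.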

Experiment [2] is described as follows: Primary qHTS for small molecule stabilizers of the endoplasmic reticulum resident proteome: Secreted ER Calcium Modulated Protein (SERCaMP) assay (AID 1508630). The note with it: SH-SY5Y GLuc-SERCaMP (Gaussia luciferase released on ER calcium loss) secretion, thapsigargin, luminescence; series mostly up to 38.4 µM. In outline:
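GLuc-SERCaMP-expressing SH-SY5Y cells, pretreated 16 h with compound, are challenged with thapsigargin to empty ER calcium stores; after 4 h, coelenterazine is added directly to the medium and luminescence is imaged.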

Experiment [3] concerns the target Cytochrome P450 2C9 (Homo sapiens) (UniProt P11712). The experiment is described as follows: Cytochrome P450 family 2 subfamily C member 9 (CYP2C9) small molecule antagonists: luciferase biochemical (cell-free) qHTS assay (AID 1645842; active means well fitted curve in the direction sought with a large enough effect in the repeat runs; an effect the other way counts as inactive or inconclusive; further: nearly all actives have a fitted effect of over 55% in size; further: potency means the concentration at half of the fitted maximal effect). The conditions noted are these: P450-Glo CYP2C9 enzyme assay, luciferin luminescence; series mostly up to 57.4 µM. An outline of the steps:
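Luminescence, after 20 min with luciferin detection reagent, reflected CYP2C9 turnover during a 1 h NADPH-driven reaction at 37C. Enzyme-substrate mix contained 0.4% bovine serum albumin and was preincubated with compound 10 min at room temperature.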
For orientation: In qHTS, concentration-response curves come from the screen itself.

Experiment [4] deals with Cytochrome P450 2D6 (Homo sapiens) (UniProt P10635). The experiment is described as follows: Cytochrome P450 family 2 subfamily D member 6 (CYP2D6) small molecule antagonists: luciferase biochemical (cell-free) qHTS assay (AID 1645840; active means well fitted curve in the direction sought with a large enough effect in the repeat runs; an effect the other way counts as inactive or inconclusive; further: nearly all actives have a fitted effect of over 55% in size; further: potency means the concentration at half of the fitted maximal effect). The conditions noted are these: P450-Glo CYP2D6 enzyme, luciferin luminescence, 1 h; series mostly up to 57.4 µM. In outline:
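P450-Glo luminescent screen: recombinant CYP2D6 enzyme–proluciferin substrate mix preincubated with compound 10 min at room temperature, then NADPH regeneration added for 1 h at room temperature. Detection reagent added for 20 min; luciferin light read as relative luminescence units.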

SMILES strings stand for the structures. Values joined by “and” are separate entries in the source; they are usually repeats but may differ in a detail not shown here. Identical values can stand only once. Inconclusive results are not listed. Where a call stands in place of a potency, no number is given. Values without a mark were called inactive. Active and inactive are the calls of the source. Unless noted, the call rests on the fitted dose curve; in most records, active means well fitted curve in the direction sought with a large enough effect; inconclusive means small, poorly fitted or top-dose-only effect, or another doubt; inactive means no such curve, though single readings can be large; an effect the other way counts as inactive or inconclusive.

Calcium and integrin-binding protein 1 (Homo sapiens), sequence (Q99828 whole entry, looked up): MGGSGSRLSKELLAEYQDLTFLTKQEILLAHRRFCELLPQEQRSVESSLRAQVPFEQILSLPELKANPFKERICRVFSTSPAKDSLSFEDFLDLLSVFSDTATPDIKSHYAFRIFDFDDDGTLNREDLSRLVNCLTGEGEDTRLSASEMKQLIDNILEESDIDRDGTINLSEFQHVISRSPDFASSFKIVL
Cytochrome P450 2C9 (Homo sapiens), sequence (P11712 whole entry, looked up): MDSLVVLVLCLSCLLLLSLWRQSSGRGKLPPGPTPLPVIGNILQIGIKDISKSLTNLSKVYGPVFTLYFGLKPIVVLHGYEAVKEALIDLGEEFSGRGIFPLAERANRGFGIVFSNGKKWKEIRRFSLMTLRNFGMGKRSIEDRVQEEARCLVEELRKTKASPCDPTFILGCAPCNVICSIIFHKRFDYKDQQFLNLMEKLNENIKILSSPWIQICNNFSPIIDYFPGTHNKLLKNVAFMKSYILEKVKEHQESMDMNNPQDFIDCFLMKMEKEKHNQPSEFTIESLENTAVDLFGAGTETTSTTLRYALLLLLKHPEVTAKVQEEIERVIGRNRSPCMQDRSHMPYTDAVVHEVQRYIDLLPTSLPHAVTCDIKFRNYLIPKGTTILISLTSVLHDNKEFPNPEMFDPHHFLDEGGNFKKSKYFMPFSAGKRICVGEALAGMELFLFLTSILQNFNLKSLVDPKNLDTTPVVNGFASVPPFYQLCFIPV
Cytochrome P450 2D6 (Homo sapiens), sequence (P10635 whole entry, looked up): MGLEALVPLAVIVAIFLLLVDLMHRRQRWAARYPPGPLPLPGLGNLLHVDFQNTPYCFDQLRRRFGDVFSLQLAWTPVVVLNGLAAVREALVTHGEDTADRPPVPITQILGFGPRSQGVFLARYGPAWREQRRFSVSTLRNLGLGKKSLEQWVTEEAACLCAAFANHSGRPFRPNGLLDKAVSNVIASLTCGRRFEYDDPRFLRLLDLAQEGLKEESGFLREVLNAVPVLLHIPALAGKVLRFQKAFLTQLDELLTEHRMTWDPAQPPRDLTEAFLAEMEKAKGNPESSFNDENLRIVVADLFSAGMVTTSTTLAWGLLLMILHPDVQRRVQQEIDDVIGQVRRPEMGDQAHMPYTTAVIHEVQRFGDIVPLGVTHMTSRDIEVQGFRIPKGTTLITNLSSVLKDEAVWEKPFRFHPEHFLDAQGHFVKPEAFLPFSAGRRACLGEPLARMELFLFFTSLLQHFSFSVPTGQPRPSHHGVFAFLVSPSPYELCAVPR

Regarding `CNC(=O)c1ccc(N2C(=S)N(c3cnc(C#N)c(C(F)(F)F)c3)C(=O)C23CCC3)cc1F`, the outcome in experiment [1] was inactive. Also, in experiment [2], the Potency result is “inactive”. The Potency in experiment [3] was 6.74 µM (active).

Regarding `COc1ccc(CC2c3cc(OC)c(OC)cc3CC[N+]2(C)CCC(=O)OCCCCCOC(=O)CC[N+]2(C)CCc3cc(OC)c(OC)cc3C2Cc2ccc(OC)c(OC)c2)cc1OC` (configuration not stated), the values for the activity change, negative = inhibition in experiment [1] and in experiment [2] were -3.2% [at 6.45 µM] and 101% [at 7.35 µM], respectively. Besides, the Potency result in experiment [3] is “inactive”.

For `CN(C)CC(C)(C)CNc1nn2c(-c3ccccc3)nnc2cc1C1CCC1`, in experiment [1], the outcome was inactive. Also, the Potency result in experiment [2] was “inactive”. In experiment [3], the Potency was 8.49 µM (active).

For the molecule `CCOC(=O)C1=C(C)NC2=C(C(=O)CC(C)(C)C2)C1c1ccc(-c2ccccc2)cc1` (configuration not stated), the Potency result in experiment [4] is “inactive”. In addition, in experiment [3], the Potency is 2.68 µM (active).

On to `CN1CC[C@@H](c2c(O)cc(O)c3c(=O)cc(-c4ccccc4Cl)oc23)[C@@H](O)C1`, for which, in experiment [2], the Potency result is “inactive”.

For `Cc1cc(Nc2nc(N[C@@H](C)c3ccc(F)cc3)c(C#N)cc2F)n[nH]1`, the Potency entry in experiment [2] is “inactive”. Moreover, the values for the Potency in experiment [4] and in experiment [3] were 26.8 µM (active) and 1.9 µM (active), respectively.

As to `Nc1cc(C(F)(F)F)c(-c2cc(N3CCOCC3)nc(N3CCOCC3)n2)cn1`, in experiment [2], the Potency entry was “inactive”.

`COc1cccc(Nc2c(C(N)=O)cnc3c(C)cc(S(=O)(=O)c4cccc(C(=O)N(C)C)c4)cc23)c1`: the Potency entry in experiment [2] was “inactive”. Further, the Potency in experiment [3] is 0.849 µM (active).

With `Nc1ccc(C(=O)c2cc3c(ccc4ccccc43)[nH]2)cc1`, in experiment [2], the Potency entry is “inactive”.

On to `CCCNC(=O)Nc1ccc(Oc2ncnc3cc(OC)c(OC)cc23)cc1Cl`, for which the Potency result in experiment [2] and in experiment [3] was “inactive” throughout.

Regarding `COc1cc(C(=O)NS(=O)(=O)c2ccccc2C)ccc1Cc1cn(C)c2ccc(NC(=O)OC3CCCC3)cc12`, in experiment [2], the Potency entry is “inactive”. Moreover, the Potency in experiment [3] was 13.8 µM (active).

On to `Cc1nc2cnc3ccc(C#Cc4cccnc4)cc3c2n1-c1ccc(C(C)(C)C#N)cc1`, for which the Potency entry in experiment [2] is “inactive”.

Consider `COc1cccc2nc(-c3cccs3)nc(NN3C(=O)C=C(C)C3=O)c12`, for which the Potency entry in experiment [2] is “inactive”.

For `COC(=O)c1ccc2c(C(=Nc3ccc(N(C)C(=O)CN4CCN(C)CC4)cc3)c3ccccc3)c(O)[nH]c2c1`, the Potency result in experiment [2], in experiment [4] and in experiment [3] was “inactive” throughout.

Turning to `CN1c2cc(O)c(N=NC(N)=O)cc2CC1S(=O)(=O)O` (configuration not stated), the Potency result in experiment [2] is “inactive”.

Consider `CC[C@H](CO)Nc1nc(NCc2ccccc2)c2ncn(C(C)C)c2n1`, for which the Potency result in experiment [2] is “inactive”.

For the molecule `CS(=O)(=O)c1ccc(-c2cnc(N)c(C(=O)Nc3ccccc3)n2)cc1`, the Potency result in experiment [2] and in experiment [4] was “inactive” each time. Besides, the Potency in experiment [3] is 12 µM (active).

As to `Clc1cccc(-n2nnnc2NCc2ccccc2Oc2ccccn2)c1Cl`, the Potency in experiment [3] was 6.01 µM (active).

For the molecule `OCCCNc1cc(-c2ccnc(Nc3cccc(Cl)c3)n2)ccn1`, the Potency result in experiment [2] was “inactive”. In addition, the figures for the Potency in experiment [4] and in experiment [3] were 13.5 µM (active) and 10.7 µM (active), respectively.

In the case of `CCN(CC)CCCCNc1ncc2cc(-c3cc(OC)cc(OC)c3)c(NC(=O)NC(C)(C)C)nc2n1`, in experiment [2], the Potency result is “inactive”.

Turning to `O=C(Nc1nc2cccc(-c3ccc(CN4CCS(=O)(=O)CC4)cc3)n2n1)C1CC1`, the Potency result in experiment [2], in experiment [4] and in experiment [3] was “inactive” in each case.

For `COc1cc2ncnc(Nc3ccc(F)c(Cl)c3)c2cc1NC(=O)C=CCN1CCCCC1`, the Potency entry in experiment [2] was “inactive”.

With `CC(=O)Nc1sc2c(c1-c1nc3ccccc3s1)CNC2`, the Potency entry in experiment [2] is “inactive”.

With `Cc1c(C)n(Cc2ccc(-c3ccccc3C(=O)O)cc2)c2ccc(C(=O)N[C@@H](C)c3ccc([N+](=O)[O-])cc3)cc12`, the Potency in experiment [3] was 15.1 µM (active).

As to `COc1cccc2c(NCc3ccccc3)nc(-n3c(N)nc4ccccc43)nc12`, the Potency entry in experiment [2] is “inactive”. The Potency in experiment [3] is 6.74 µM (active).

With `CCS(=O)(=O)c1cccc(-c2cc(C(=O)NC3CCN(C)CC3)c(C)c3[nH]c4ncc(C)cc4c23)c1`, the Potency result in experiment [2] and in experiment [4] was “inactive” each time. In experiment [3], the Potency is 4.77 µM (active).

In the case of `CC1(O)CC(c2nc(-c3ccc4ccc(-c5ccccc5)nc4c3)c3c(N)nccn23)C1` (configuration not stated), the Potency entry in experiment [2] is “inactive”. Moreover, the Potency in experiment [3] is 2.13 µM (active) and 952 nM (active).

For `C[C@@H](Oc1cc(-c2cnn(C3CCNCC3)c2)cnc1N)c1c(Cl)ccc(F)c1Cl`, the Potency result in experiment [2] is “inactive”. The Potency in experiment [4] was 21.3 µM (active) and 13.5 µM (active); in experiment [3], 1.69 µM (active).

Take `CC(C)c1cc(C(=O)N2Cc3ccc(CN4CCN(C)CC4)cc3C2)c(O)cc1O`: the Potency entry in experiment [2] and in experiment [4] was “inactive” each time. Further, in experiment [3], the Potency is 12 µM (active).

As for `CC(C)c1cnn2c(NCc3ccccc3)cc(N[C@@H](CO)[C@H](O)CO)nc12`, in experiment [2], the Potency entry was “inactive”. In experiment [3], the Potency is 3.79 µM (active).

In the case of `C[C@@]12O[C@@H](C[C@]1(O)CO)n1c3ccccc3c3c4c(c5c6ccccc6n2c5c31)CNC4=O`, in experiment [2], the Potency entry is “inactive”.

For `C=CC(=O)Nc1cccc(Oc2nc(Nc3ccc(N4CCN(C)CC4)cc3)ncc2Cl)c1`, the Potency entry in experiment [2] was “inactive”. Further, the Potency in experiment [3] is 2.39 µM (active).

(Values after PubChem BioAssay (NCATS).)
